The list is not random: actives were taken first. Their share in the collection is about 3%.
Mtb BioA inh – BioA (M. tuberculosis) enzyme inhibition. inhibition, % at 9.99 µM. purified M. tuberculosis BioA enzyme, plate reader. actives 0.096% (n = 360,000). AID 602481; in the data active means inhibition above about 40%
FBA Mtb inh – Mtb fructose-bisphosphate aldolase inhibition; actives 2.3% (n = 360,000); AID 588726; P9WQA3; purified M. tuberculosis FBA, fluorescence read-out; inhibition, % at 1 µM;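 further: 0% = vehicle and 100% = reference inhibitor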
Target sequence (P9WQA3 whole entry, looked up): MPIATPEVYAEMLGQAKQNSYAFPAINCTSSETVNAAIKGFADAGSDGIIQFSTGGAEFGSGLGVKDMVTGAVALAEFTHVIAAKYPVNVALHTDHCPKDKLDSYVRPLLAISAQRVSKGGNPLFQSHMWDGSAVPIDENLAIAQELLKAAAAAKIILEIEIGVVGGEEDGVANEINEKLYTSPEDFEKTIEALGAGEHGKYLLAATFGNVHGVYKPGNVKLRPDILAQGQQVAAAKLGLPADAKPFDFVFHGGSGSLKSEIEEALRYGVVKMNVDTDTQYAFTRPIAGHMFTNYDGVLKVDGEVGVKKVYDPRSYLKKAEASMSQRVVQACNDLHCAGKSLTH
Vc quorum ag – induces V. cholerae light production without autoinducers; V. cholerae BH1578 lux reporter, luminescence, 6 h; actives 0.16% (n = 350,000); activation, % at 18.7 µM; in the data active means activation mostly above about 9.7%, no sharp cut-off
GDH-TPI counter-1 – GDH-TPI coupled enzyme inhibition counter-screen | GDH-TPI coupled enzyme counterscreen, NADH absorbance | inhibition, % at 4.8 µM | actives 1.2% (n = 360,000); in the data active means inhibition above about 30%;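 further: 0% = DMSO wells and 100% = wells lacking the enzyme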
Mtb FBA inh conf – Mtb FBA inhibition, confirmed. actives 78% (n = 5,600). purified M. tuberculosis FBA, fluorescence read-out. shares compounds with FBA Mtb inh. inhibition, % at 1 µM;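 further: 0% = vehicle wells and 100% = reference inhibitor wells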
GDH-TPI counter-2 – inhibits GDH-TPI coupling enzymes, flagging Mtb FBA hits; shares compounds with FBA Mtb inh; GDH-TPI coupled enzyme counterscreen, fluorescence; inhibition, % at 1 µM; actives 81% (n = 5,600); AID 652141; in the data active means inhibition above about 10%
GDH-TPI dose – inhibits GDH-TPI coupling enzymes in dose response; shares compounds with FBA Mtb inh; GDH-TPI coupled enzyme assay, fluorescence, artifact counterscreen; IC50, µM; actives 79% (n = 170); AID 652145; call rule not given here
* hit, by the source's call; i = inactive; x = no result given; + = active, no number. Unless noted, no stated cut-off is given here; in the data, active means inhibition above about 27%; inactive means the rest.

SMILES	Mtb BioA inh	FBA Mtb inh	Vc quorum ag	GDH-TPI counter-1	Mtb FBA inh conf	GDH-TPI counter-2	others
Cc1cc(=O)oc2c(C)c(OCC(=O)c3ccccc3)ccc12	0	0	i	3	x	x
COc1ccc(C2SCC(=O)N2c2c(C)n(C)n(-c3ccccc3)c2=O)cc1OC (stereo unspecified)	-4	47*	i	-1	58*	45*
CC(c1nccs1)N(C)c1nc2nonc2nc1N(C)C (stereo unspecified)	x	2	i	25	x	x
CCOC(=O)C1CCN(C(=O)c2cnn3c(C)cc(C)nc23)CC1	0	35*	i	10	76*	55*
COc1ccc(-c2nc(C#N)c(NCc3cccnc3)o2)cc1OC	13	30*	0	14	53*	39*
Oc1ccccc1C=Nc1cccc2ccccc12	-2	42*	-1	-7	15	-3	GDH-TPI dose=9.3*
O=C1NCCN1CCN1C(=O)c2ccccc2NC1c1ccccc1 (stereo unspecified)	0	72*	0	4	108*	91*
O=c1cc(-c2ccccc2)nc2cc(-c3ccc(F)cc3)[nH]n12	-3	44*	i	3	0	-3
COc1ccc2cc3cc(C(=O)Nc4cc(OC)c(OC)c(OC)c4)oc3nc2c1	0	1	i	23	x	x
CCOC(=O)C1CCCN(C(=O)c2ccc3nc(-c4ccccc4)c(-c4ccccc4)nc3c2)C1 (stereo unspecified)	-5	36*	-1	29	4	6
CCCCc1cc(=O)oc2cc(C)cc(OCC(=O)NC(Cc3ccc(Cl)cc3)C(=O)O)c12 (stereo unspecified)	0	63*	0	7	105*	68*
CN1C(=O)c2cc(NC(=O)c3ccc(F)cc3)ccc2OC[C@@H]2O[C@@H](CC(=O)N3CCOCC3)CC[C@@H]21	1	x	x	x	x	x
C/C(=N\NC(=O)c1cc2ccccc2cc1O)c1ccccn1	-2	4	0	20	x	x
COC(=O)c1ccc(C(=O)OC)c(NC(=S)N2CCN(C(=O)C3CCCO3)CC2)c1 (stereo unspecified)	x	28*	1	-4	113*	89*
O=Cc1ccc(-c2ccccc2C(=O)O)o1	x	8	0	21	x	x
c1ccc(-c2nc(-c3cccs3)[nH]c2-c2ccccc2)cc1	0	63*	0	18	+	178*
O=c1oc2cccnc2n1CCS(=O)(=O)c1ccc(F)cc1	x	39*	0	8	4	1
CCS(=O)(=O)Nc1ccc2c(c1)C(=O)N(C)C[C@H](OC)[C@@H](C)CN(CC1CCCC1)[C@@H](C)CO2	-4	x	x	x	x	x
Cc1cccc(-c2ccc([C@H]3[C@@H](CO)N4CCCCN(Cc5cccnc5)C[C@H]34)cc2)c1	-2	x	x	x	x	x
CN1C(=O)c2cc(NC(=O)Cc3ccccc3)ccc2OC[C@H]2O[C@H](CC(=O)NCC3CC3)CC[C@H]21	-1	x	x	x	x	x
COc1ccc(/C=C2\Oc3ccccc3C2=O)cc1	0	84*	i	12	18	8	GDH-TPI dose=1.6*
COCC(=O)Nc1ccc2c(c1)C(=O)N(C)C[C@@H](OC)[C@H](C)CN(CCC(F)(F)F)[C@H](C)CO2	-2	x	x	x	x	x
CCOC(=O)c1oc2cccc(OCC(O)CNC(C)C)c2c1C (stereo unspecified)	-1	91*	i	8	11	-4	GDH-TPI dose=1.5*
Nc1c(Cl)cc(Cl)cc1C(=O)OCC(=O)N1CCOCC1	x	101*	0	4	+	+
CCn1c(SCC(=O)c2ccccc2)nc2sc3c(c2c1=O)CCN(C)C3	0	19	i	19	x	x
SMILES	Mtb BioA inh	FBA Mtb inh	Vc quorum ag	GDH-TPI counter-1	Mtb FBA inh conf	GDH-TPI counter-2	others
COc1c(C)cc(C(O)c2ncc(-c3cccc4ccccc34)[nH]2)cc1C (stereo unspecified)	1	35*	0	1	+	+
Cc1ccc(C2=CC(c3ccc(C)cc3)n3ncnc3N2)cc1 (stereo unspecified)	-1	35*	3	13	119*	95*
Cc1ccc(CNC(=S)Nc2ccc3c(c2)c(=O)n(C)n3Cc2cccc(C(F)(F)F)c2)cc1	0	36*	i	13	141*	101*
Cc1ccc(-c2nc3ccc(C)cn3c2Cc2ccccc2C(F)(F)F)cc1	1	5	x	x	x	x
COc1ccc(CNc2ncnc3c2[nH]c2cc(OC)c(OC)cc23)cc1	-1	46*	0	-9	106*	92*
CO[C@@H](CN(C)C(=O)c1ccccc1F)[C@H](C)CN([C@@H](C)CO)S(=O)(=O)c1ccc(Cl)cc1	-1	x	x	x	x	x
Cc1cc(C(=O)COC(=O)c2nccnc2N)c(C)n1C	0	62*	0	8	2	6
COc1ccc(CCn2c(=N)c(S(=O)(=O)c3ccc(Cl)cc3)cc3c(=O)n4ccccc4nc32)cc1	-3	0	0	2	x	x
COC(=O)c1oc2ccc(Cl)cc2c1N	-1	67*	i	15	7	2
CCOC(=O)c1c(NC(=O)c2ccco2)n(C2CCCCC2)c2nc3ccccc3nc12	x	63*	0	15	14	9	GDH-TPI dose=2.9*
Cc1ccc2ccc(C#N)cc2c1O	-1	36*	-5	18	+	+
CCC(=O)N1CCCCN2[C@@H](CO)[C@@H](c3ccc(C#Cc4cccnc4)cc3)[C@@H]2C1	-3	x	x	x	x	x
CCOc1ccccc1-c1nc2c([nH]1)c(=O)n(C)c(=O)n2C	0	39*	0	17	94*	82*
CO[C@@H]1CN(C)C(=O)c2cc(NC(=O)Nc3ccccc3F)ccc2OC[C@H](C)N(CC2CC2)C[C@@H]1C	-2	x	x	x	x	x
COc1ccc(N2CCN(CCC(N)=O)CC2)cc1	-2	31*	1	7	78*	53*
CO[C@@H]1CN(C)C(=O)c2ccc(NC(=O)C3CCC3)cc2OC[C@H](C)N(Cc2nccs2)C[C@H]1C	1	x	x	x	x	x
C[C@H]1CN([C@@H](C)CO)C(=O)c2cc(NS(=O)(=O)c3cccs3)ccc2O[C@@H]1CN(C)C(=O)Nc1ccc(C(F)(F)F)cc1	-1	x	x	x	x	x
C[C@@H]1CN([C@@H](C)CO)C(=O)Cc2cc(NC(=O)CCC(F)(F)F)ccc2O[C@H]1CN(C)S(=O)(=O)c1ccc(F)cc1	1	x	x	x	x	x
COc1ccccc1C(=O)Nc1ccc2c(c1)OC[C@@H](C)N(C(C)=O)C[C@@H](C)[C@@H](OC)CN(C)C2=O	0	x	x	x	x	x
C[C@@H]1CN([C@H](C)CO)C(=O)c2cc(NC(=O)CCC(F)(F)F)ccc2O[C@@H](C)CCCCO[C@@H]1CN(C)Cc1ccc2c(c1)OCO2	-2	x	x	x	x	x
COc1ccc(Cn2nnnc2CN(Cc2cc3ccc(C)cc3[nH]c2=O)C2CCCC2)cc1	0	0	-1	13	x	x
CCOc1ccc(-n2nc3ccc(N)cc3n2)cc1	0	74*	0	16	14	1	GDH-TPI dose=1.1*
O=C(CCS(=O)(=O)c1ccccc1)Nc1ccc2c(c1)C(=O)NC2=O	x	50*	0	1	+	+
CN1[C@@H]2c3ccc(-c4ccccc4)c(=O)n3C[C@H]1[C@H](CO)[C@H]2C(=O)NCCc1ccccc1	0	x	x	x	x	x
